PubChem BioAssay (NCI)
The panel holds about 83,000 compounds, 20% with a hit somewhere; the sample as a whole holds those more often.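 Cells were grown in 96-well plates and exposed to the test compound at a single concentration for 48 hours; results are reported as percent growth, with values below 10 considered active.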 Unmarked numbers belong to inactive results. Calls of active or inactive are those of the source.

Columns and labels:
Assay in all cases: NCI-60 one-dose screen, 48 h (100 = growth as untreated, 0 = no growth, -100 = all killed)
Conditions in all cases: 10 µM unless noted
SK-MEL-2 melanoma = tested on: SK-MEL-2 melanoma
EKVX NSCLC = tested on: EKVX NSCLC
SN12C renal = tested on: SN12C renal
UO-31 renal = tested on: UO-31 renal
TK-10 renal = tested on: TK-10 renal
ACHN renal = tested on: ACHN renal
CAKI-1 renal = tested on: CAKI-1 renal
A498 renal = tested on: A498 renal
CCRF-CEM leukemia = tested on: CCRF-CEM leukemia
MOLT-4 leukemia = tested on: MOLT-4 leukemia

Row | SMILES | growth (SK-MEL-2 melanoma) | growth (EKVX NSCLC) | growth (SN12C renal) | growth (UO-31 renal) | growth (TK-10 renal) | growth (ACHN renal) | growth (CAKI-1 renal) | growth (A498 renal) | growth (CCRF-CEM leukemia) | growth (MOLT-4 leukemia)
1 | N#Cc1c(-c2cccs2)cc(-c2cnccn2)nc1SCC(=O)N/N=C/c1ccccc1 | 103% | 56.2% | 45.5% | 75.8% | -14.7% (active) | 56.9% | 48.2% | 87.8% | 62.6% | 71.8%
2 | NC(=S)n1c(=O)n(-c2cccc(C(F)(F)F)c2)c(=O)c2cc(-c3ccc(F)cc3F)ccc21 | -29.1% (active) | 5.19% (active) | -3.03% (active) | 6.1% (active) | 7.56% (active) | -0.456% (active) | -13.5% (active) | -18.8% (active) | 18% | 0.58% (active)
3 | Cn1ncc2ncc(-c3ccc4ncc(C#N)c(N5CCc6cc(F)c(Cl)cc65)c4c3)cc21 | 47.6% | 11.3% | 30.3% | 3.14% (active) | 63.2% | 17% | 13.6% | 2.55% (active) | 28.4% | 12.6%
4 | Oc1ccc(-c2nc3ccc(/C(=N\N=C\c4ccc(Cl)cc4)c4ccccc4)cc3[nH]2)cc1 | 90.6% | 98.9% | 83.5% | 63.5% | 105% | 86.8% | 76.1% | 65.7% | 21.6% | 57%
5 | CCOC(=O)c1cccc(NC2=C(Cl)C(=O)c3nc(C)ccc3C2=O)c1 | 105% | 92.1% | 95.5% | 93.1% | 119% | 96.1% | 108% | 88.8% | 15% | 48.5%
6 | Cn1cc(C2=C(c3coc4cc(Br)ccc34)C(=O)NC2=O)c2ccccc21 | 96.5% | 67% | 95.7% | 52.5% | 101% | 88.2% | 50.5% | 79.8% | 62.5% | 52.9%
7 | CNCCN(C)c1ccc(Nc2cc(NC3CC3)n3ncc(C#N)c3n2)cc1NC(C)=O | -20.4% (active) | 7.67% (active) | 22.4% | 6.68% (active) | -29.9% (active) | 15.1% | -36.6% (active) | -36.5% (active) | 13.2% | 8.27% (active)
8 | COC(=O)CCSC1=C(C)C(=O)c2ccccc2C1=O | 107% | 74.2% | 92.5% | 64.6% | 162% | 82.6% | 80.4% | 116% | 45.7% | 31.8%
9 | C/C(=N/N)c1nnn(-c2ccc(Br)cc2)c1C | 112% | 99.5% | 91% | 79.7% | 98.1% | 101% | 91.6% | 93.3% | 109% | 93.6%
10 | CCCCCC[n+]1ccc(SCC(=O)n2ccc3ccccc32)c2ccccc21 | 94.3% | 83.8% | 88.8% | 68.6% | 108% | 87.2% | 78.4% | 115% | 77.3% | 79.4%
11 | CCOC(=O)C1=C(C)NC(C)=C(C(=O)OC(C)C)C1c1cccc(C#N)c1 (stereo not given) | 106% | 90.7% | 97.8% | 93.3% | 106% | 96.7% | 84.7% | 83.9% | 103% | 88.8%
12 | COc1ccc2[nH]cc(/C=N/Nc3ccnc4cc(Cl)ccc34)c2c1 | -83.6% (active) | -96.5% (active) | -100% (active) | -100% (active) | -96.5% (active) | -100% (active) | -99.9% (active) | -98.6% (active) | -42.8% (active) | -48.4% (active)
13 | Brc1cc(-c2cc(-c3ccc4c(c3)OC=CO4)[nH]n2)cs1 | 106% | 72.8% | 98.8% | 71.2% | 192% | 93.7% | 63.8% | 87.1% | 89.9% | 78.7%
14 | COc1ccc(/C(=N\N=C(N)N)c2ccc(Cl)cc2)cc1OC | 99.9% | 72.6% | 70.8% | 83.7% | 77% | 94.8% | 50.1% | 76.5% | 67.3% | 52.5%
15 | CN1CCN(Cc2ccc(NC(=O)c3cncc(C#Cc4cnc5ccc(OCCCS(C)(=O)=O)nn45)c3)cc2C(F)(F)F)CC1 | -82% (active) | -10.7% (active) | -15.8% (active) | -12.9% (active) | -6.6% (active) | -16.1% (active) | -14% (active) | -90.9% (active) | 6.43% (active) | 2.88% (active)
16 | NC(=O)n1c(=O)n(-c2cccc(C(F)(F)F)c2)c(=O)c2cc(-c3ccc(F)cc3F)ccc21 | -20.1% (active) | -0.656% (active) | 1.52% (active) | 4.54% (active) | 8.59% (active) | -3.85% (active) | -21.6% (active) | -26.4% (active) | 9.98% (active) | 0.274% (active)
17 | CCCCCc1ccc(S(=O)(=O)Nc2cc(-c3csc(N)n3)ccc2OC)cc1 | 112% | 86.4% | 89.2% | 53.5% | 113% | 98% | 88.4% | 96.6% | 57.4% | 78.6%
18 | COC(=O)c1ccc(NC2=C(Cl)C(=O)c3nc(C)ccc3C2=O)cc1 | 88.3% | 76.6% | 77% | 61.7% | 152% | 35.1% | 80.2% | 77.9% | 16.1% | 19.8%
19 | O=C(CSc1nc2ccccc2c(=O)n1-c1ccc(Cl)cc1)N/N=C/c1ccc(Oc2ccc(Cl)cc2)cc1 | 54.3% | 40.8% | 45.3% | 93.1% | 39.7% | 63.5% | 33% | -42.3% (active) | -2.67% (active) | -25.1% (active)
20 | CCCCN1C(=O)/C(=c2\sc3n(c2=O)C2C(NN=3)N(CC)C(=O)N2CC)c2cc(C)ccc21 (stereo not given) | 113% | 85.2% | 97.9% | 75% | 117% | 95.1% | 58.1% | 96% | 94.7% | 91.8%
21 | O=C(CCCCCCNC(=O)C(O)(O)C(F)(F)F)Nc1ccc(Br)cc1 | -24.7% (active) | 33.3% | 20.1% | -2.06% (active) | -2.6% (active) | -15.8% (active) | -13.9% (active) | -13.9% (active) | 23.9% | 13.2%
22 | CCCCCCNC(=O)Oc1ccc(/C(=C(/C)c2ccc(OC)cc2)c2ccc(OCCN3CCCCCC3)cc2)cc1 | 74.5% | 54.8% | 14.5% | 6.69% (active) | 92.1% | 47.7% | 17.3% | 64.2% | 12.4% | 9.66% (active)
23 | COc1cc2cc(Oc3ccc(NC(=O)c4cc(C(F)(F)F)cc(C(F)(F)F)c4)cc3)c(C)nc2cc1OCCN1CCOCC1 | 101% | 57.7% | 83% | 55.8% | 105% | 77.3% | 52.8% | 55% | 45% | 66.1%
24 | NNc1nnc2nc(Nc3ccccc3)nc(Nc3ccc(S(N)(=O)=O)cc3)n12 | 111% | 99.4% | 98.8% | 82.2% | 106% | 106% | 94.5% | 102% | 92.5% | 105%
25 | CCOc1cccc(/C(N)=N/C(N)=N/c2nc3ccccc3s2)c1 | 117% | 73.3% | 53.1% | 38.4% | 135% | 48.7% | 62.4% | 115% | 55.8% | 62.4%
26 | Cn1cc(-c2cc3ncnc(Nc4ccc(NC(=O)Nc5cc(C(C)(C)C)on5)cc4)c3s2)cn1 | -9.06% (active) | 48.2% | 18.8% | 41.7% | 62.5% | 27.1% | 14.5% | 16.4% | 22.2% | 14.3%
27 | O=C1[C@H]2Cc3c([nH]c4ccccc34)[C@H](c3ccc(Br)cc3)N2C(=O)CN1C1CCN(CC2CCCCC2)CC1 | 109% | 83.8% | 73.7% | 45.3% | 121% | 80.4% | 52.8% | 79.3% | 49.1% | 38.5%
